# MEKK3 PB1 HTS = modulators of MEKK3-MEK5 PB1 binding, primary screen, biochemical, wildtype MEKK3, multiplex bead flow cytometry, Alexa488-MEK5; Mitogen-activated protein kinase kinase kinase 3 (Homo sapiens), Q99759; bead-based flow cytometry, Alexa488-MEK5 binding to MEKK3; actives lie on both sides; 0 = blocked by unlabeled MEK5, 100 = vehicle; binding response (% of control), % at 10 µM; 290,000 tested, 1.4% active;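 active means binding response more than 3 SD above or below the average of its plate-row segment, actives on both sides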;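 further: Alexa488 bead fluorescence after subtracting the streptavidin-only scavenger bead signal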
# MEKK2wt PB1 HTS = modulators of MEK5 binding to wildtype MEKK2, primary screen, biochemical, multiplex bead flow cytometry, Alexa488-MEK5 | AID 1531, 2009 | Alexa488-MEK5 binding to MEKK2 WT; actives lie on both sides | binding response (% of control), % at 10 µM | 290,000 tested, 1.1% active | Mitogen-activated protein kinase kinase kinase 2 (Homo sapiens), Q9Y2U5; in the data active means binding response below about 67% or above about 130%
# GRK2 aptamer HTS = compounds blocking aptamer binding on GRK2 – biochemical, human GRK2, bead flow cytometry, HTS, primary screen | inhibition of aptamer binding, % at 10 µM | FAM-aptamer displacement from GRK2 | 330,000 tested, 0.59% active | AID 488847, 2010;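 active means inhibition of aptamer binding above 40%, roughly 3 SD of noise, on plates passing a quality check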;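 further: median bead fluorescence of bound FAM aptamer so fluorescent compounds give negative values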
# Target sequence (P25098 whole entry, looked up): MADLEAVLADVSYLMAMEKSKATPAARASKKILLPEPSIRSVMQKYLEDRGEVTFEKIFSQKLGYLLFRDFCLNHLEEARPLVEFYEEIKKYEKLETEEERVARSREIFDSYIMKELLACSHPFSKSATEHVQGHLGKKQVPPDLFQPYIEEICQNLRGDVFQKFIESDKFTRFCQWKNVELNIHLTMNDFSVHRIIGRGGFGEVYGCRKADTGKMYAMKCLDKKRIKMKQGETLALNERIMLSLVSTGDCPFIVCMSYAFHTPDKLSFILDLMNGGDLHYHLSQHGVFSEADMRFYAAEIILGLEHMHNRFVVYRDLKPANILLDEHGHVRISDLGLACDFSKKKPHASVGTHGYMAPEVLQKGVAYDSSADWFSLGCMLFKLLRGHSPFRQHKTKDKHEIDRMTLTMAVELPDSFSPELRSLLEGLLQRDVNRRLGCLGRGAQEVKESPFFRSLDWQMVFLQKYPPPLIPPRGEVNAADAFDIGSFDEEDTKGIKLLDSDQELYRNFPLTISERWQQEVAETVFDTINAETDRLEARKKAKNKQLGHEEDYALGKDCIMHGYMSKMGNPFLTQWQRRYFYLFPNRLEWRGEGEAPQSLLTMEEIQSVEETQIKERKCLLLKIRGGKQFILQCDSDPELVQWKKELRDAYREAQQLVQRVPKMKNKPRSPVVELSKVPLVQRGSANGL
# MEKK2 mut-MEK5 = MEK5 binding signal on mutant MEKK2 PB1, primary screen, biochemical, multiplex bead flow cytometry, Alexa488-MEK5; 290,000 tested, 0.35% active; Alexa488-MEK5 binding to MEKK2 mutant; AID 1530, 2009; percent response, % at 10 µM; in the data active means percent response above about 24%, passing the limit was not always enough
# MEKK2wt confirm = modulators of MEK5 binding to wildtype MEKK2, confirmation, biochemical, single concentration, multiplex bead flow cytometry; 5,900 tested, 2.4% active; shares compounds with MEKK3 PB1 HTS; binding response (% of control), % at 10 µM; Alexa488-MEK5 binding to MEKK2 WT; actives lie on both sides; in the data active means binding response below about 16% or above about 210%; inactive means in between
# MEKK2mut-MEK5 = mutant MEKK2 PB1-MEK5 binding signal retest – biochemical, single concentration, multiplex bead flow cytometry, confirmation. percent response, % at 10 µM. Alexa488-MEK5 binding to MEKK2 mutant. shares compounds with MEKK3 PB1 HTS. 5,900 tested, 2% active; in the data active means percent response mostly above about 71%, no sharp cut-off; inactive means mostly below about 38%;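 further: higher means compound restores mutant binding toward wildtype level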
# MEKK3 confirm = MEKK3 wild-type PB1 binding to MEK5, inhibitors, confirmation, biochemical, bead multiplex flow cytometry, single concentration, wildtype. shares compounds with MEKK3 PB1 HTS. binding response (% of control), % at 10 µM. Alexa488-MEK5 binding to MEKK3; stronger effect = lower value. 5,900 tested, 1.8% active;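 active means binding response below 72% of control, or above a set upper limit, though filed actives all read lower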;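 further: 100% = DMSO only wells and 0% = binding blocked by excess unlabeled MEK5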
# * hit, by the source's call; . = not tested or not shown; [ ] = dose if it differs, or a comment. A selection: hits, their analogues and other compounds. The true share with any hit is near 2.5%.
SMILES,MEKK3 PB1 HTS,MEKK2wt PB1 HTS,GRK2 aptamer HTS,MEKK2 mut-MEK5,MEKK2wt confirm,MEKK2mut-MEK5,MEKK3 confirm
NC(=O)c1cc(-c2ccccc2)sc1NC(=O)CN1CCCCC1,100,102,0,11,.,.,.
O=C1CC(c2cccs2)c2cc3c(cc2N1)OCCO3 (stereo not drawn),106,104,1,3,.,.,.
O=C1CC(=C(c2ccccc2)c2ccccc2)C(=O)N1CCCCN1CCN(c2cccc(Cl)c2)CC1,102,142*,0,21,152,37,104
Cc1sc2nc(CN3CCCC3)nc(N3CCN(S(=O)(=O)c4cccs4)CC3)c2c1C,103,145*,0,4,141,36,109
CC(C)c1ccc(NC(=O)C(c2ccc3c(c2)OCO3)N2CCN(C(=O)c3ccco3)CC2)cc1 (stereo not drawn),99,99,0,0,.,.,.
CCCCOc1ccccc1C(=O)N(Cc1ccc(C)o1)C1CCS(=O)(=O)C1 (stereo not drawn),97,95,0,-2,.,.,.
COc1ccc(-c2nnc3ccc(SCC(=O)Nc4nccs4)nn23)cc1OC,128*,108,0,1,101,5,102
Cc1nn(Cc2ccccc2)c(C)c1NC(=O)CSc1n[nH]c(C)c1[N+](=O)[O-],134*,100,0,0,100,0,100
COc1cc2ccccc2cc1C(=O)Nc1sc2c(c1C(N)=O)CCN(C(C)C)C2,107,150*,0,29*,170,42,110
COC(=O)CCC(=O)NS(=O)(=O)c1ccc(N=NN2CCOCC2)cc1,80,86,2,-11,.,.,.
O=C(COC(=O)CCN1C(=O)C2CC=CCC2C1=O)Nc1ccc(Cl)cc1F (stereo not drawn),.,.,2,.,.,.,.
CCOC(=O)Cc1csc(NC(=S)NC(=O)c2ccccc2)n1,126,108,6,0,.,.,.
O=C(CNC(=O)c1ccc(N2C(=O)c3ccccc3C2=O)cc1)OCC(=O)c1cccc2ccccc12,2.0*[inhibitor],4.0*[inhibitor],0,-8,100,-2,101
O=C(O)c1ccc(/C=N/NC(=O)C(O)(c2ccccc2)c2ccccc2)cc1,101,103,5,0,.,.,.
CCC1=NC(c2ccc(OC)cc2)N(O)C1(C)C (stereo not drawn),80*[inhibitor],93,1,-13,97,10,99
Cc1nnc(-n2ncc(C#N)c2N)c2nn(-c3cccc(Cl)c3)c(C)c12,95,97,0,2,.,.,.
CC(C)c1cc(C(=O)N2CCCC(N3CCN(c4ccc(F)cc4)CC3)C2)n(C)n1 (stereo not drawn),103,99,.,3,.,.,.
CC(C)c1[nH]c(=O)c(C#N)c2c1CSC(C)(C)C2,3.0*[inhibitor],3.0*[inhibitor],0,-14,100,-4,98
Cc1[nH]c2ccccc2c1/C=C(\C#N)C(=O)NCc1ccccc1,108,15*,0,134*,106,4,101
COc1ccc(C(=O)Nc2ccc(C(=O)N3CCC(C)CC3)cc2)cc1OC,101,102,0,-2,.,.,.
CCN(CC)c1ccc(O)c(C=Nc2ccc(C)c(C)c2)c1,86,64,28,-21,.,.,.
COc1ccc(/C=C(\C#N)c2nc3ccccc3[nH]2)cc1O,98,98,.,-3,.,.,.
Cc1cc(C)n(-c2nc(NCCN(C)C)c3c4c(sc3n2)CCCC4)n1,88,147*,0,28,137,31,105
Cc1ccc(NC(=S)NNC(=O)c2ccc(N3CCOCC3)c([N+](=O)[O-])c2)cc1Cl,99,92,3,-1,.,.,.
N#Cc1ccc(CN2CCN(C(=O)c3cc(C4CC4)nn3-c3ccccc3)CC2)cc1,.,.,0,.,.,.,.
SMILES,MEKK3 PB1 HTS,MEKK2wt PB1 HTS,GRK2 aptamer HTS,MEKK2 mut-MEK5,MEKK2wt confirm,MEKK2mut-MEK5,MEKK3 confirm
Cc1ccc(SCc2cc(=O)[nH]c(/N=C(\N)Nc3cccc4ccccc34)n2)cc1,137*,108,1,0,101,-7,104
COc1ccc(NC(=O)C(NC(=O)CC2NC(=O)NC2=O)c2ccccc2)cc1 (stereo not drawn),155*,106,0,0,103,1,100
N#CC1(NC(=O)COc2ccc(S(=O)(=O)N3CCCC3)cc2[N+](=O)[O-])CCCCC1,.,.,2,.,.,.,.
Nc1ccc(C23CC4CC(CC(C4)C2)C3)cc1,41*[inhibitor],53,2,-16,96,-3,100
O=c1/c(=C\c2cc([N+](=O)[O-])cc([N+](=O)[O-])c2O)sc2nc3ccccc3n12,110,103,3,-1,.,.,.
CSc1ccc(NC(=O)NCCCN2CCC(Cc3ccccc3)CC2)cc1,111,162*,0,30*,185,40,112
Cc1nc(SCC(=O)c2ccc(F)cc2)c([N+](=O)[O-])[nH]1,102,104,2,4,.,.,.
O=C(CSc1cccc[n+]1[O-])N1CCCc2ccccc21,70,25*[inhibitor],0,-18,99,-1,101
O=C(NCC1CCCO1)c1ccc(-c2ccccc2Cl)o1 (stereo not drawn),.,.,0,.,.,.,.
Cc1cc2ccccc2n1CCNC(=O)c1ccc(Br)o1,47*[inhibitor],99,3,8,21,-30,53*
[O-][n+]1ccc(C(O)c2ccccc2)cc1 (stereo not drawn),98,99,6,0,.,.,.
O=C1CC(C(=O)N2CCN(S(=O)(=O)c3cccc(F)c3)CC2)CN1Cc1ccccc1Cl (stereo not drawn),.,.,0,.,.,.,.
CCN1CCN(Cc2c(O)ccc3c2O/C(=C\C=C\c2ccccc2OC)C3=O)CC1,133*,95,17,0,92,-3,97
COc1cccc(-c2ncc3ccccc3c2COC(=O)c2cccc(Br)c2)c1,.,.,0,.,.,.,.
O=C(Nc1cccc(S(=O)(=O)N2CCCCC2)c1)c1ccc2ncsc2c1,86,59*[inhibitor],4,-10,107,-2,102
CN(Cc1cnn(C)c1)C(=O)C1CCC(=O)N(Cc2ccc(Cl)cc2)C1 (stereo not drawn),99,95,0,-4,.,.,.
Cc1ccccc1/C=N/Nc1ccnc2cc(Cl)ccc12,96,122,0,5,.,.,.
CC(C)(Cc1ccc(O)cc1)NC(=O)CC(=O)N=Nc1c(O)[nH]c2ccc(Br)cc12,21*[inhibitor],108,1,40,106,9,105
CCCCc1nc2sc3c(SCCN(C)C)ncnc3c2c2c1CCC2,100,152*,0,29,198,63,106
